Test [1] in a line: NCI Yeast Anticancer Drug Screen. Data for the rad50 strain (AID 155).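 Note: 0% = growth of vehicle-only cultures of the same strain.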 The note with it: S. cerevisiae rad50 strain growth inhibition; at 50.0 µM; active compounds read high. The gist of the method: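 Readout: growth inhibition relative to vehicle-treated cultures. Compound exposure was carried out in a genetically defined yeast strain deficient in DNA damage repair.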
A short description of test [2]: NCI Yeast Anticancer Drug Screen. Data for the mec2-1 strain (AID 157). The note with it: S. cerevisiae mec2-1 strain, at 50.0 µM, active compounds read high. The gist of the method: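 Each compound was tested on mec2-1 yeast, a strain altered in DNA damage repair or cell cycle control. Growth inhibition is reported relative to vehicle.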
Test [3] in a line: NCI Yeast Anticancer Drug Screen. Data for the sgs1 mgt1 strain (AID 161).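 Note: 0% = growth of cultures given vehicle only.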 The note with it: S. cerevisiae sgs1 mgt1 strain, at 50.0 µM, active compounds read high. The gist of the method: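 Genetically altered yeast, compound exposure, growth inhibition relative to vehicle.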
A short description of test [4]: NCI Yeast Anticancer Drug Screen. Data for the cln2 rad14 strain (AID 165).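 Note: 0% = growth equal to vehicle treated cultures.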 The note with it: S. cerevisiae cln2 rad14 strain, at 50.0 µM, active compounds read high. A digest of the protocol: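 Test compounds were added to cln2 rad14 yeast cultures; inhibition of growth was then determined by comparison with vehicle treatment.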
Test [5] is described as follows: NCI Yeast Anticancer Drug Screen. Data for the bub3 strain (AID 167). The note with it: S. cerevisiae bub3 mutant strain, at 50.0 µM, active compounds read high. A digest of the protocol:
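Readout: yeast growth inhibition, expressed relative to vehicle-only wells. The test organism is a mutant strain from a panel with lesions in DNA repair or checkpoint genes.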

The nature of test [6]: NCI Yeast Anticancer Drug Screen. Data for the mlh1 rad18 strain (AID 175). The note with it: S. cerevisiae mlh1 rad18 strain growth inhibition; at 50.0 µM; active compounds read high. The gist of the method:
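Inhibition values reflect reduced growth of mutant yeast versus vehicle-treated controls following compound exposure; the mutations affect DNA damage repair.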

Compounds without any hit were thinned out: in the full panel of roughly 79,000, 15% have a hit. Values without a mark were called inactive. The source made the active and inactive calls. Cut-off read from the data, not from the text of the source: active = growth inhibition above about 70%; inactive = the rest.

Consider `N#CCCCNc1ccccc1`, for which the growth inhibition in test [1] is -19.1%; in test [2], -15%; in test [3], -28.4%; in test [4], -4.9%; in test [5], -8.6%; in test [6] it was -20.6%.

In the case of `CCC(C)(S)CN` (stereo unspecified), the growth inhibition is -1.55% in test [1]; -2.55% in test [2]; -7.35% in test [3]; -37.5% in test [4]; -11.4% in test [5]; -1.55% in test [6].

As to `CC(=O)OCCOC(C)=O`, the growth inhibition in test [1] was 15.2%; in test [2], 4.35%; in test [3] it was -5.1%; in test [4], 19.9%; in test [5], 21.3%; in test [6], 1.45%.

As for `NC(N)=N/N=C(\c1ccc(Cl)cc1)C1CC1`, the growth inhibition in test [1] was 2.7%; in test [2], -5.05%; in test [3], -11.9%; in test [4], -13.2%; in test [5], -65.3%; in test [6], 10%.

On to `O=C(/C=C/c1ccccc1)N(Cc1ccccc1)c1ccccc1`, for which the growth inhibition was 94.3% (active) in test [1]; 96.7% (active) in test [2]; 96.7% (active) in test [3]; 93.5% (active) in test [4]; 95.2% (active) in test [5]; 95.6% (active) in test [6].

As to `Cc1ccc(SCc2cn(C3OC(CO)C(O)C3O)c(=O)[nH]c2=O)cc1` (stereo unspecified), the growth inhibition in test [1] is 25.3%; in test [2], 20.4%; in test [3], 12.9%; in test [4] it was 22.6%; in test [5], -1.4%; in test [6], 12.2%.

Turning to `COC(=O)C(C)n1c(C)csc1=S` (stereo unspecified), the growth inhibition in test [1] was -0.15%; in test [2], 4.85%; in test [3], -1.05%; in test [4], -26.4%; in test [5], 16.6%; in test [6], -0.55%.

Regarding `O=C(O)c1ccc([N+](=O)[O-])cc1C(=O)c1cccs1`, the growth inhibition is 0.7% in test [1]; -7.75% in test [2]; 4.6% in test [3]; -2.35% in test [4]; 5.6% in test [5]; -0.05% in test [6].

For the compound `Nc1ccc(O)c(N)c1`, the growth inhibition in test [1] is 35.1%; in test [2], 23.5%; in test [3] it was 26.6%; in test [4] it was 13.9%; in test [5], -8%; in test [6], 31.4%.

Turning to `CC/C=C(\C)C(C#N)(CC)C(=O)OCC` (stereo unspecified), the growth inhibition in test [1] is 4.65%; in test [2] it was -12.7%; in test [3], -4.6%; in test [4], 2.75%; in test [5], -20.4%; in test [6] it was 9.2%.

Take `CCCCc1c(C#N)c(=O)n2c(N)c(C#N)cnc2c1SC`: the growth inhibition is 18.9% in test [1]; 8.45% in test [2]; 21.2% in test [3]; 1.5% in test [4]; 12.7% in test [5]; 25.8% in test [6].

Consider `CC(=O)CC(=O)NC1CCCC1`, for which the growth inhibition is -25.8% in test [1]; -38.6% in test [2]; -33% in test [3]; -3.5% in test [4]; -50% in test [5]; -13.9% in test [6].

Regarding `Cc1cc(=O)[nH]c(NN)n1`, the growth inhibition in test [1] is 1%; in test [2], -1.85%; in test [3] it was -1.85%; in test [4] it was 23.1%; in test [5] it was 21.9%; in test [6], 2.15%.

With `CCOC(=O)c1[nH]c(Cc2[nH]c(Cc3[nH]c(C(=O)OCC)c(C)c3C(=O)OCC)c(C(=O)OCC)c2C)c(C(=O)OCC)c1C`, the growth inhibition in test [1] was 36.1%; in test [2], 21.2%; in test [3], 45.2%; in test [4] it was 37.5%; in test [5] it was 24.7%; in test [6], 8.55%.

`CCO/N=C(\C(=O)NO)c1ccccc1`: the growth inhibition in test [1] was -6.35%; in test [2], 1.6%; in test [3], 1.5%; in test [4], -24.4%; in test [5] it was -1.9%; in test [6] it was 13.2%.

As to `Nc1nc(=O)n(C2OC(CO)C(O)C2O)cc1F` (stereo unspecified), the growth inhibition in test [1] is 10.8%; in test [2] it was -10.2%; in test [3] it was 4.4%; in test [4] it was -3.1%; in test [5] it was 11.5%; in test [6], 7.6%.

`CCCCCOC(C)(OCCCCC)OCCCCC`: the growth inhibition is 7% in test [1]; 13.6% in test [2]; -4.2% in test [3]; 2.8% in test [4]; 9.6% in test [5]; 7.5% in test [6].

Turning to `COc1ccc(CC(N)C(=O)N(C)C2C(CO)OC(n3cnc4c(N(C)C)ncnc43)C2O)cc1` (stereo unspecified), the growth inhibition in test [1] is 5.3%; in test [2], -10.8%; in test [3], -8.7%; in test [4], -25.7%; in test [5] it was 2.3%; in test [6] it was -7.45%.

As for `Oc1ccc(-c2cc(-c3c(O)cc(O)cc3O)on2)cc1`, the growth inhibition in test [1] is 4.25%; in test [2] it was -1.45%; in test [3], -17.4%; in test [4], -2.85%; in test [5], -7.45%; in test [6], 9.35%.

`C=C(C)/C=N/NS(=O)(=O)c1ccc(C)cc1`: the growth inhibition in test [1] was -14.6%; in test [2] it was 9.65%; in test [3] it was 6.7%; in test [4] it was -26.1%; in test [5] it was -18.1%; in test [6], 4.9%.

As for `Nc1cc2cn[nH]c2cc1N`, the growth inhibition was -10.6% in test [1]; 4.75% in test [2]; 4.4% in test [3]; -8.75% in test [4]; 9.3% in test [5]; 25.6% in test [6].

The values are drawn from PubChem BioAssay (NCI).
